# Source: PubChem BioAssay
# IL1B secr inh – qHTS for Inhibitors of Inflammasome Signaling: IL-1-beta AlphaLISA Primary Screen; THP-1 LPS/ATP IL-1B secretion, AlphaLISA, 16 h; stronger effect = lower value; activity change, % at 57.5 µM; 360,000 compounds, 4.7% hits; AID 743279, 2014; in the data active = activity change below about -50%; inconclusive = mostly about -30% to -49%
#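 Secreted IL-1B measured by AlphaLISA bead assay after 16 h compound exposure of THP-1 cells; compounds (final up to 57.5 uM) added 1 h before LPS (250 ng/mL) and ATP (1.25 mM) stimulation; lower signal means less secretion.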
# ELG1 repair inh – qHTS screen for small molecules that inhibit ELG1-dependent DNA repair in human embryonic kidney (HEK293T) cells expressing luciferase-tagged ELG1; 330,000 compounds, 2.3% hits; AID 504467, 2011; HEK293T ELG1-luciferase reporter, luminescence, 16 h; DNA damage induced by 5-fluorouridine; Potency, µM (highest dose often 46.1 µM), most hits filed as inhibitors; also: nearly all actives have a fitted effect of over 55% in size
#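 Overnight (16 hr) co-exposure of 2,000 cells/well to 5-fluorouridine and compound at 37 °C preceded detection. Luciferase was quantified via ONE-Glo luminescence; loss of signal denotes inhibition.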
# DT40 TDP1 no CPT – qHTS for Inhibitors of human tyrosyl-DNA phosphodiesterase 1 (TDP1): qHTS in cells in absence of CPT; DT40 Tdp1-/- hTDP1 cells, no CPT, ATP luminescence, 48 h; Potency, µM (highest dose often 46.2 µM), usual class: inhibitors; 420,000 compounds, 15% hits; also: nearly all actives have a fitted effect of over 55% in size
#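 Cells were dispensed at 400 per well, compounds added by pin tool, plates incubated ≥48 hr at 37 °C, then CellTiter-Glo added for 30 min at room temperature before luminescence reading. Line: DT40 Tdp1-/- complemented with hTDP1; camptothecin omitted.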
# HT1080 IDH1KD tx – qHTS for induction of synthetic lethality in tumor cells producing 2HG: qHTS for the HT-1080-IDH1KD cell line. HT-1080 IDH1 knockdown viability, ATP luminescence, 48 h. 360,000 compounds, 2% hits. Potency, µM (series often up to 46.1 µM), most hits filed as cytotoxic
#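 CellTiter-Glo luminescence after 48 h compound exposure at 37 degrees C of IDH1-knockdown HT-1080 cells in 5% FBS RPMI. %Activity scaled between DMSO wells and cell-free media wells, with curves fitted and assigned curve classes.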
# HT1080-NT tox – qHTS for induction of synthetic lethality in tumor cells producing 2HG: qHTS for the HT-1080-NT fibrosarcoma cell line; HT-1080-NT fibrosarcoma viability, CellTiter-Glo ATP luminescence, 48 h; Potency, µM (doses to about 46.1 µM), most hits filed as cytotoxic; 360,000 compounds, 1.6% hits; AID 686970, 2013;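 also: NT is the 2HG producing partner of a matched IDH1 knockdown line; nearly all actives have a fitted effect of over 55% in size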
#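 Fibrosarcoma NT cells, 750 per well in 5% FBS RPMI, were exposed to compound for 48 hours. Viability: CellTiter-Glo luminescence.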
# TDP1 cell CPT – qHTS for Inhibitors of human tyrosyl-DNA phosphodiesterase 1 (TDP1): qHTS in cells in presence of CPT; chicken DT40 Tdp1-/-;hTDP1 cells + 20 nM CPT, ATP luminescence, 48 h; Potency, µM (highest dose often 46.2 µM), usual class: inhibitors; 420,000 compounds, 12% hits; AID 686979, 2013; also: nearly all actives have a fitted effect of over 55% in size
#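 Chicken DT40 Tdp1-/- cells complemented with human TDP1, 400 cells/well, exposed to compounds plus 20 nM camptothecin for at least 48 h at 37 C; viability read as ATP content by CellTiter-Glo luminescence.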
# Numbers stand for hits; n = inactive; u = inconclusive; x = not tested or not shown; [ ] = another dose, or the depositor's remark. An excerpt weighted towards active compounds, which were near 19% of everything screened. Unless noted, calls follow the shape of the dose curve; as a rule, active = well fitted curve in the direction sought with a large enough effect; inconclusive = small, poorly fitted or top-dose-only effect, or another doubt; inactive = no such curve, though single readings can be large; an effect the other way counts as inactive or inconclusive.
SMILES,IL1B secr inh,ELG1 repair inh,DT40 TDP1 no CPT,HT1080 IDH1KD tx,HT1080-NT tox,TDP1 cell CPT
S=C1SCCCN1Cc1ccc(Cl)cc1,n,x,u,n,n,u
COc1ccc(Nc2c(C)cccc2C)cc1,n,u,n,n,n,n
CCN(CC)CCCNC(=O)c1oc2c(c1C)-c1nn(Cc3ccc(Cl)cc3)cc1CC2,x,x,18µM,x,x,u
Cc1ccc(C(C)C)c(OC(=O)/C=C/c2ccccc2)c1,n,n,n,u,n,u
Cc1ccccc1CS(=O)(=O)Cc1ccc(C(=O)NCc2ccc(F)cc2)o1,x,x,16.4µM,x,x,u
O=C(CSc1nc2ncc(Br)cc2[nH]1)Nc1ccccc1-c1ccccc1,n,u,u,u,u,16.4µM
O=C(Cc1ccc(Cl)cc1Cl)Nc1cccc(S(=O)(=O)Nc2ccccc2F)c1,-102,n,23µM,n,n,15µM
CSC1=C(C#N)C(c2ccccc2Cl)C2=C(N1)c1ccccc1C2=O (configuration not stated),-98,n,18µM,n,n,23µM
CCOC(=O)C1CCCN(C(=O)c2ccc(F)c(Cl)c2)CC1 (configuration not stated),n,x,n,n,n,n
CCn1c(/C=C2\C(=O)N(C(C)C)c3ccccc32)nc2ccccc2c1=O,n,n,u,n,n,u
C=CC[C@H](CC(=O)N(CCO)Cc1ccccc1)C(=O)NCCOC(=O)[C@@H](CC=C)Cc1ccc(F)cc1,n,u,u,n,n,u
COc1ccc(/C=C/c2cc(OC)c(OC)cc2CC[N+](C)(C)C)cc1,x,x,n[9.04 µM],x,x,n[9.04 µM]
COc1ccc(CCN(C)C2CCCN(C(=O)c3sccc3C)C2)cc1OC (configuration not stated),n,n,n,n,n,n
CCOC(=O)C1C(=O)NC(SCC(=O)OC)=C(C#N)C1c1ccccc1OCC (configuration not stated),n,x,n,n,n,n
COc1ccccc1/C=C1\S/C(=N/NC(=O)c2cccc(Br)c2)NC1=O,n,n,21µM,u,u,u
CCN(CC)c1cc(C)c2cc(NC(=O)c3ccc(Br)o3)ccc2n1,-66,u,u,n,n,u
CCCCNC(=S)N1CCn2cccc2C1c1ccccc1 (configuration not stated),n,u,u,n,n,u
COCCNc1ncnc2c1cnn2-c1cc(Cl)ccc1C,x,x,u,x,x,n
CCOc1cc(/C=C/c2cc(C(F)(F)F)[nH]c(=O)n2)ccc1O,-63,u,u,u,u,u
CCC(Sc1nnc(-c2ccco2)n1C)C(=O)Nc1nnc(C)s1 (configuration not stated),n,n,n,n,n,n
Cc1cnc(C)c(-c2cccc3c2OC(CNC(=O)C2(c4ccc(Cl)cc4)CC2)C3)n1 (configuration not stated),x,x,21µM,x,x,n[9.04 µM]
O=C(Nc1nc2ccccc2s1)C1CCN(S(=O)(=O)c2cc([N+](=O)[O-])ccc2Cl)CC1,n,n,15µM,16µM,u,15µM
O=C(Nc1ccc(C(F)(F)F)cc1[N+](=O)[O-])O[C@H]1[C@H](Cc2ccccc2)NS(=O)(=O)[C@H]2C[C@@H]3C=C[C@]12O3,-50,u,16µM,n,n,21µM
CCOc1ccc(CNC(=O)CCCn2nc(C)c3c(C)n(-c4ccc(C)cc4)nc3c2=O)cc1,u,n,u,n,n,u
O=C(NCCCN1CCCC1=O)c1cc(-c2ccc3c(c2)OCO3)nc2ccccc12,n,n,u,n,n,16µM
SMILES,IL1B secr inh,ELG1 repair inh,DT40 TDP1 no CPT,HT1080 IDH1KD tx,HT1080-NT tox,TDP1 cell CPT
CCN(Cc1ccccc1)C(c1ccncc1)c1nnnn1C(C)(C)C (configuration not stated),n,n,u,n,n,u
CC(=O)c1ccc(OC2(C)CCN(Cc3ccc4c(c3)OCCO4)C2)cc1 (configuration not stated),n,x,n,n,n,n
Cc1nn(CCCC(=O)NC(C)c2ccccc2)c(=O)c2nn(-c3ccccc3)c(C)c12 (configuration not stated),n,u,n,n,n,n
Oc1ccc(CN2CCCc3ccccc32)c2cccnc12,n,n,4.61µM,u,n,3.66µM
COc1ccccc1NS(=O)(=O)c1cc(NC(=O)C(C)C)ccc1N1CCCCC1,n,n,u,n,n,u
C=CCNC(=O)/C(C#N)=C/c1c(C)nn(-c2ccc(Cl)cc2)c1Cl,-56.8,n,23.1µM,u,u,u
COc1ccccc1NC(=S)NCc1ccccn1,n,n,4.1µM,n,n,2.3µM
Cc1noc(C)c1S(=O)(=O)N(C)C[C@H]1OCc2cnnn2CCCC(=O)N([C@H](C)CO)C[C@H]1C,n,x,n,n,u,n
CC(OC(=O)c1ccccc1)C(=O)NCCC1=CCCCC1 (configuration not stated),n,n,n,n,n,n
COc1cccc2sc(N(CCCN(C)C)C(=O)c3sc4ccccc4c3Cl)nc12,-66.9,n,18.4µM,n,n,u
O=C(CSc1nc2ccccc2n1CC(=O)Nc1ccc(F)cc1F)Nc1ccc(F)cc1,x,x,n,x,x,u
C1CN(CC23CC4CC(CC(C4)C2)C3)CCO1,n,n,16µM,n,n,n
CN(CC1CCOCC1)C(=O)CC1C(=O)NCCN1Cc1cccc(C(F)(F)F)c1 (configuration not stated),n,n,n,n,n,n
CNCCCCOc1ccccc1Cc1ccccc1,x,x,8.4µM,x,x,7.5µM
NN/C(=C\[N+](=O)[O-])Nc1ccc(Cl)cc1,n,n,u,n,n,u
CCC(C)c1ccc(NC(=O)COc2c(F)c(F)c(C(F)(F)F)c(F)c2F)cc1 (configuration not stated),-77,n,u,n,n,u
CC(=O)c1cccc(Nc2nc(-c3ccccc3)cs2)c1,n,u,u,n,n,u
Cc1ccc(C)c(N2CCN(C(=O)CCc3nc(-c4ccccc4C(F)(F)F)no3)CC2)c1,u,u,u,n,n,u
CC(C)C[C@@]12C(=O)N(c3cccc(F)c3)C(=O)N1[C@H](c1ccc(Br)cc1)[C@@H]1C(=O)N(C(C)(C)C)C(=O)[C@@H]12,n,n,21µM,n,n,u
CCC(=O)OC1(C(C)=O)CCC2C3CCC4=CC(=O)CCC4(C)C3CCC21C (configuration not stated),n,x,23µM,n,n,n
Cc1ccc(CNC(=O)CN2C(=O)NC(C)(c3ccc(Cl)cc3)C2=O)cc1 (configuration not stated),-52,n,n,n,n,n
Cc1cccc(C(O)c2ncc(-c3ccc(Cl)cc3)[nH]2)c1C (configuration not stated),n,x,u,u,u,u
Cc1ccccc1NC(=O)COc1ccc2oc3c(c2c1)CCCC3,x,x,18µM,x,x,16µM
Cc1ccc(-n2c(O)c(C=Nc3cc(C)on3)c3ccccc3c2=O)c(C)c1,n,u,4.61µM,n,n,1.64µM
CCOc1cccc(-c2nn3c(-c4cc(C)[nH]n4)nnc3s2)c1,-77,u,u,n,n,u
